# From PubChem BioAssay
# Inconclusive results are not listed. Activity calls are given as the source filed them.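 How the source made its calls, unless noted: active means inhibition over a set limit, the all-compound mean plus 3 SD, in both replicate runs; inconclusive means over that limit in just one replicate run; inactive means at or under that limit in both runs.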
# Assay: growth suppression of beta-catenin knockout HCT116, pilot screen, human colon tumor cells (AID 823;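 active means cell viability at or below a set limit in both duplicate runs, the limit being the all-compound median minus 4 SD, cut at about 23% in these data, passing the limit was not always enough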;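 further: 0% = wells killed by 20 µM Hyamine and 100% = untreated DMSO cell wells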)
# Details: CellTiter-Glo, 60 h, at 10 µM, hits give low values
row,Compound,viability
1,COc1ccc(C(=O)OCCN2C(=O)c3ccccc3C2=O)cc1OC,117% (inactive)
2,CCOC(=O)C1CCN(C(=O)c2ccc(NC(=O)C3CCCO3)cc2)CC1 (stereo not given),88.8% (inactive)
3,COCC(=O)NCc1nc2ccccc2[nH]1,105% (inactive)
4,COc1ccc(NC2=NCC(=O)N2c2ccccc2)c(OC)c1,91.5% (inactive)
5,O=C(NCc1nc2ccccc2[nH]1)c1ccc(S(=O)(=O)N2CCOCC2)cc1,85.8% (inactive)
6,COc1ccccc1N1CCN(C2=CC(=O)CCC2)CC1,100% (inactive)
7,CCn1cc(C(=O)N2CCN(c3ccccn3)CC2)c2cc(OC)c(OC)cc2c1=O,104% (inactive)
8,Cc1ccc(Cc2cnc(N)s2)o1,75.9% (inactive)
9,COc1ccccc1NC1=NCC(=O)N1Cc1ccccc1,93.9% (inactive)
10,COc1ccccc1N1CCN(CC(=O)Nc2cc(C)nn2-c2nc(C)cc(C)n2)CC1,19.6% (active)
11,C(=N\n1cnnc1)/c1ccc(N2CCOCC2)s1,89.8% (inactive)
12,Cc1cc2cc(CN(Cc3ccc4c(c3)OCO4)C(=O)c3cnccn3)c3nnnn3c2cc1C,87.2% (inactive)
13,CCOC(=O)C1CCCN(C(=O)CNC(=O)Cn2ccc3ccccc3c2=O)C1 (stereo not given),104% (inactive)
14,CN(C(=O)c1ccc(NC(=O)c2cnccn2)cc1)C1CCCCC1,99.9% (inactive)
15,CN(C)CCCNC(=O)CC(c1ccc(F)cc1)c1ccco1 (stereo not given),77.9% (inactive)
16,CCOC(=O)C1=CSC2=NS(=O)(=O)CCN12,97.7% (inactive)
17,O=C(Nc1ccc(Br)cc1Cl)c1cnccn1,84.1% (inactive)
18,CN1CCc2c(sc3nc(SCC(N)=O)n(-c4ccccc4)c(=O)c23)C1,84.3% (inactive)
19,O=C(Nc1nnc(-c2ccc3c(c2)CCCC3)o1)c1ccccc1Cl,34.6% (inactive)
20,CSC(=NCCCN1CCOCC1)NS(=O)(=O)c1cccs1,95.6% (inactive)

row,Compound,viability
1,O=C(N=c1nc2ccccn2s1)c1ccccc1,71.6% (inactive)
2,CCN(CC)CCOc1c(Br)ccc2c1sc1nc3n(c(=O)c12)CCC3,30.4% (inactive)
3,Cn1cnnc1SCc1ccc(C(=O)O)cc1,98.1% (inactive)
4,CCC(=O)N1CCc2cc(Br)cc(S(=O)(=O)N3CCN(c4ccccn4)CC3)c21,101% (inactive)
5,Cc1cc(=O)n2[nH]c(C)c(-c3ccc(Cl)cc3)c2n1,34.2% (inactive)
6,Cc1ccc2c(c1)c(C)c(C)n2CC(O)Cn1nc(C)cc1C (stereo not given),87.1% (inactive)
7,Cc1cccc(N(CC(=O)Nc2c(C)n(C)n(-c3ccccc3)c2=O)S(C)(=O)=O)c1C,95.3% (inactive)
8,O=C(CSc1oc(-c2ccc(F)cc2)nc1S(=O)(=O)c1ccccc1)NCC1CCCO1 (stereo not given),90.8% (inactive)
9,CCOc1ccccc1NC(=O)CSc1nnc(-c2cnccn2)n1C,91.8% (inactive)
10,CC1(C)Cc2c(c(=S)nc(-c3ccccc3)n2CCOCCO)CO1,98.2% (inactive)
11,COc1ccc(-c2cc3ccccc3n2CC(O)Cn2nc(C)cc2C)cc1 (stereo not given),69.5% (inactive)
12,CCOc1cc(CNC(=O)CN2C(=O)c3ccccc3S2(=O)=O)ccc1OC,98.1% (inactive)
13,CNC(=O)C1C2C=CC3(O2)C1C(=O)N(CCOC)C3C(=O)NCc1ccc(OC)cc1 (stereo not given),96% (inactive)
14,COc1ccc(NS(=O)(=O)c2cccc(-c3nnc4n3CCCCC4)c2)cc1,92.6% (inactive)
15,CC(C)(C)NS(=O)(=O)c1ccc(OCC(=O)Nc2ccc3c(c2)OCCO3)cc1,102% (inactive)
16,O=c1[nH]c2ccc(S(=O)(=O)NCc3ccccn3)cc2s1,95.8% (inactive)
17,O=C(Nc1cccc(Cl)c1Cl)c1ccncc1,103% (inactive)
18,Cn1ccnc1SCC(=O)NC1CCCCC1,100% (inactive)
19,O=C(Nc1ccc(Cl)cc1)c1ccncc1,106% (inactive)
20,CCn1cc(C(=O)NC2CCCCCC2)c2cc(OC)c(OC)cc2c1=O,76.3% (inactive)

# Assay: inhibitors of the yeast RAM network, pilot screen, dse1pr::URA3 reporter, 5-FOA selection (AID 869);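 further: 0% = DMSO wells with no growth and 100% = 10 µM 1-NA-PP1 with full growth; RAM network block rescues cells from 5-FOA so hits raise OD615 growth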
# Details: S. cerevisiae dse1pr::URA3 5-FOA growth, OD615, 2 d; at 10 µM; hits give high values; strain carries analog-sensitive mutant Cbk1 kinase
row,Compound,inhibition
1,COc1ccc(C(=O)OCCN2C(=O)c3ccccc3C2=O)cc1OC,0.34% (inactive)
2,CCOC(=O)C1CCN(C(=O)c2ccc(NC(=O)C3CCCO3)cc2)CC1 (stereo not given),1.09% (inactive)
3,COCC(=O)NCc1nc2ccccc2[nH]1,1.76% (inactive)
4,COc1ccc(NC2=NCC(=O)N2c2ccccc2)c(OC)c1,1.15% (inactive)
5,O=C(NCc1nc2ccccc2[nH]1)c1ccc(S(=O)(=O)N2CCOCC2)cc1,1.77% (inactive)
6,COc1ccccc1N1CCN(C2=CC(=O)CCC2)CC1,0.81% (inactive)
7,CCn1cc(C(=O)N2CCN(c3ccccn3)CC2)c2cc(OC)c(OC)cc2c1=O,0.495% (inactive)
8,Cc1ccc(Cc2cnc(N)s2)o1,2.06% (inactive)
9,COc1ccccc1NC1=NCC(=O)N1Cc1ccccc1,3.58% (inactive)
10,COc1ccccc1N1CCN(CC(=O)Nc2cc(C)nn2-c2nc(C)cc(C)n2)CC1,1.77% (inactive)
11,C(=N\n1cnnc1)/c1ccc(N2CCOCC2)s1,4.36% (inactive)
12,Cc1cc2cc(CN(Cc3ccc4c(c3)OCO4)C(=O)c3cnccn3)c3nnnn3c2cc1C,2.06% (inactive)
13,CCOC(=O)C1CCCN(C(=O)CNC(=O)Cn2ccc3ccccc3c2=O)C1 (stereo not given),0.875% (inactive)
14,CN(C(=O)c1ccc(NC(=O)c2cnccn2)cc1)C1CCCCC1,0.62% (inactive)
15,CN(C)CCCNC(=O)CC(c1ccc(F)cc1)c1ccco1 (stereo not given),0.69% (inactive)
16,CCOC(=O)C1=CSC2=NS(=O)(=O)CCN12,2.31% (inactive)
17,O=C(Nc1ccc(Br)cc1Cl)c1cnccn1,1.97% (inactive)
18,CN1CCc2c(sc3nc(SCC(N)=O)n(-c4ccccc4)c(=O)c23)C1,4.08% (inactive)
19,O=C(Nc1nnc(-c2ccc3c(c2)CCCC3)o1)c1ccccc1Cl,2.51% (inactive)
20,CSC(=NCCCN1CCOCC1)NS(=O)(=O)c1cccs1,1.51% (inactive)

row,Compound,inhibition
1,O=C(N=c1nc2ccccn2s1)c1ccccc1,3.28% (inactive)
2,CCN(CC)CCOc1c(Br)ccc2c1sc1nc3n(c(=O)c12)CCC3,0.405% (inactive)
3,Cn1cnnc1SCc1ccc(C(=O)O)cc1,1.06% (inactive)
4,CCC(=O)N1CCc2cc(Br)cc(S(=O)(=O)N3CCN(c4ccccn4)CC3)c21,0.44% (inactive)
5,Cc1cc(=O)n2[nH]c(C)c(-c3ccc(Cl)cc3)c2n1,2.29% (inactive)
6,Cc1ccc2c(c1)c(C)c(C)n2CC(O)Cn1nc(C)cc1C (stereo not given),2.1% (inactive)
7,Cc1cccc(N(CC(=O)Nc2c(C)n(C)n(-c3ccccc3)c2=O)S(C)(=O)=O)c1C,1.41% (inactive)
8,O=C(CSc1oc(-c2ccc(F)cc2)nc1S(=O)(=O)c1ccccc1)NCC1CCCO1 (stereo not given),2.46% (inactive)
9,CCOc1ccccc1NC(=O)CSc1nnc(-c2cnccn2)n1C,3.12% (inactive)
10,CC1(C)Cc2c(c(=S)nc(-c3ccccc3)n2CCOCCO)CO1,0.775% (inactive)
11,COc1ccc(-c2cc3ccccc3n2CC(O)Cn2nc(C)cc2C)cc1 (stereo not given),0.2% (inactive)
12,CCOc1cc(CNC(=O)CN2C(=O)c3ccccc3S2(=O)=O)ccc1OC,1.69% (inactive)
13,CNC(=O)C1C2C=CC3(O2)C1C(=O)N(CCOC)C3C(=O)NCc1ccc(OC)cc1 (stereo not given),1.67% (inactive)
14,COc1ccc(NS(=O)(=O)c2cccc(-c3nnc4n3CCCCC4)c2)cc1,1.11% (inactive)
15,CC(C)(C)NS(=O)(=O)c1ccc(OCC(=O)Nc2ccc3c(c2)OCCO3)cc1,2.62% (inactive)
16,O=c1[nH]c2ccc(S(=O)(=O)NCc3ccccn3)cc2s1,1.35% (inactive)
17,O=C(Nc1cccc(Cl)c1Cl)c1ccncc1,1.85% (inactive)
18,Cn1ccnc1SCC(=O)NC1CCCCC1,3.6% (inactive)
19,O=C(Nc1ccc(Cl)cc1)c1ccncc1,1.14% (inactive)
20,CCn1cc(C(=O)NC2CCCCCC2)c2cc(OC)c(OC)cc2c1=O,2.02% (inactive)
